In PubChem BioAssay (EPA / NIEHS):
Results filed as inconclusive are left out. The source made the active and inactive calls. The calls were made as follows: active = hit-call score of the fitted dose curve at least 0.9, where 1 is the maximum; inconclusive = response in the unintended direction; inactive = score below 0.9.

Tested on: not listed separately
Assay: ACEA_ER_AUC_viability: ACEA Biosciences xCELLigence Real-Time Cell Analysis on Estrogen Receptor Agonism for Viability (AID 2283782);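 also: continuous compound exposure with impedance area under curve over 80 h; hit means loss of impedance signal meaning reduced cell growth or viability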
Procedure, shortened: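 T-47D human breast cells in phenol red-free RPMI1640 with 10% charcoal-stripped FBS were dosed with an 8-point 1:4 dilution series from 100 uM top final concentration, in duplicate. Impedance-based growth was followed for 80 h; AUC analysed versus DMSO.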

Structure (SMILES)	outcome	AC50
Oc1c(Br)cc(Br)cc1Br	inactive	–
CCCCCCCCCCBr	inactive	–
O=[N+]([O-])c1cc([As](=O)(O)O)ccc1O	inactive	–
CC(C)N(C(=O)CCl)c1ccccc1	–	18.5 µM (active)
CCC[CH2][Sn]([CH2]CCC)([CH2]CCC)[CH2]CCC	–	22 µM (active)
N#CCC#N	inactive	–
CC[N+](CC)(CC)CC	inactive	–
O=C(NC(=O)c1c(F)cccc1F)Nc1ccc(Cl)cc1	inactive	–
O=S1OC[C@@H]2[C@H](CO1)[C@]1(Cl)C(Cl)=C(Cl)[C@@]2(Cl)C1(Cl)Cl (stereo partly drawn)	–	50 µM (active)
O=[N+]([O-])c1ccccc1O	inactive	–
O=CCCl	–	10.3 µM (active)
CNC(=O)O/N=C/C(C)(C)S(C)(=O)=O	inactive	–
CCOP(=O)(OCC)OC(=CCl)c1ccc(Cl)cc1Cl	–	77.8 µM (active)
Cc1cc(Cl)ccc1O	inactive	–
CCCCOC(=O)COC(=O)c1ccccc1C(=O)OCCCC	inactive	–
O=C(O)COc1ccc(Cl)cc1	inactive	–
O=C1c2ccccc2C(=O)C1C(=O)C(c1ccccc1)c1ccc(Cl)cc1 (stereo not drawn)	–	33 µM (active)
CC(C)=CC1C(C(=O)OCc2cccc(Oc3ccccc3)c2)C1(C)C (stereo not drawn)	inactive	–
CCCSP(=S)(OCC)Oc1ccc(SC)cc1 (stereo not drawn)	inactive	–
O=S1(=O)OC(c2cc(Br)c(O)c(Br)c2)(c2cc(Br)c(O)c(Br)c2)c2ccccc21	inactive	–
CC(=Cc1ccccc1)[N+](=O)[O-]	–	11.5 µM (active)
O=C(NC(=O)c1c(F)cccc1F)Nc1cc(Cl)c(OC(F)(F)C(F)C(F)(F)F)cc1Cl (stereo not drawn)	–	50 µM (active)
COCCl	inactive	–
O=C(CCl)Nc1ccccc1	–	10.8 µM (active)
O=C(CBr)c1ccc(O)cc1	inactive	–
Cc1cc(Cl)ccc1OC(C)C(=O)O (stereo not drawn)	inactive	–

Biological target: AR (gene 367) (UniProt P10275)
Sequence (P10275 whole entry, looked up): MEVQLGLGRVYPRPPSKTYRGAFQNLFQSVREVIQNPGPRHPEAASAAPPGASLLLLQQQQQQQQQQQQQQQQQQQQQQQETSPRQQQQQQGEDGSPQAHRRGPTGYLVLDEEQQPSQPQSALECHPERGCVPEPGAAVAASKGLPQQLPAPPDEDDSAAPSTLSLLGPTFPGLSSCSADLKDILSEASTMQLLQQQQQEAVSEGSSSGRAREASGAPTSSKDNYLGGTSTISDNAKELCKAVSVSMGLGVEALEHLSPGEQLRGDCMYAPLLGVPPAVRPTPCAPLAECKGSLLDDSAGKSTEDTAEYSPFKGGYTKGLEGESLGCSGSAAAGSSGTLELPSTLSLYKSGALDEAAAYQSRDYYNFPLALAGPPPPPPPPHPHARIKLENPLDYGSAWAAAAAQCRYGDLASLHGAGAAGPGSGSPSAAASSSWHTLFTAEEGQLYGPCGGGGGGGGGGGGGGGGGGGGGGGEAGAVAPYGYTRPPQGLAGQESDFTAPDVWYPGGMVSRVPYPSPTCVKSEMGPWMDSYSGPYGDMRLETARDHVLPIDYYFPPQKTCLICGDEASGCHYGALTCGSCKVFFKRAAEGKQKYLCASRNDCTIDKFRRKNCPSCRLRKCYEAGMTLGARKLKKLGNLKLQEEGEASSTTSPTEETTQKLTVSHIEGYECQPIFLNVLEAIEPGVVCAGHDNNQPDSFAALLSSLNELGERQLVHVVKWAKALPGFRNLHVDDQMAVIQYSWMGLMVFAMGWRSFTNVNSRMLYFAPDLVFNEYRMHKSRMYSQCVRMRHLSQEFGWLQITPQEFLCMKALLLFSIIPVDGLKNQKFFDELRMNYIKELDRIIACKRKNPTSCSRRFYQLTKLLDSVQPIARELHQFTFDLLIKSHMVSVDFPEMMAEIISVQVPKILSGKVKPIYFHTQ
Assay: ACEA_AR_agonist_80hr: ACEA Biosciences xCELLigence Real-Time Cell Analysis on Androgen Receptor Agonism for Proliferation (AID 2283783);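 also: hits increase impedance growth signal above DMSO baseline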
Procedure, shortened: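 22Rv1 human prostate cancer cells were seeded after preconditioning in assay medium and monitored overnight, then dosed in an eight-point 1:4 dilution series from 100 uM (≤0.5% DMSO). Impedance-based growth was read at 80 h, gain-of-signal versus DMSO.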

Structure (SMILES)	outcome
CC(C)N(C(=O)CCl)c1ccccc1	inactive
N#CCC#N	inactive
O=C1c2ccccc2C(=O)C1C(=O)C(c1ccccc1)c1ccc(Cl)cc1 (stereo not drawn)	inactive
C=CC(Cl)CCl (stereo not drawn)	inactive
O=S1(=O)OC(c2cc(Br)c(O)c(Br)c2)(c2cc(Br)c(O)c(Br)c2)c2ccccc21	inactive
O=C(CCl)Nc1ccccc1	inactive

Biological target: AR (gene 367) (UniProt P10275)
Assay: ACEA_AR_antagonist_80hr: ACEA Biosciences xCELLigence Real-Time Cell Analysis on Androgen Receptor Antagonism for Proliferation (AID 2283787);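 also: hits lower the impedance growth signal relative to DMSO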
Procedure, shortened: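 Impedance readout (RT-CES), 80 h post-dose; loss-of-signal vs DMSO baseline. 22Rv1 cells in assay medium. Compounds: 8-pt 1:4 series, max 100 uM final, up to 0.5% DMSO; n = 2.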

Structure (SMILES)	outcome	AC50
N#CCC#N	inactive	–
O=S1OC[C@@H]2[C@H](CO1)[C@]1(Cl)C(Cl)=C(Cl)[C@@]2(Cl)C1(Cl)Cl (stereo partly drawn)	inactive	–
Cc1cc(Cl)ccc1OCCCC(=O)O	inactive	–
CNC(=O)O/N=C/C(C)(C)S(C)(=O)=O	inactive	–
O=C1c2ccccc2C(=O)C1C(=O)C(c1ccccc1)c1ccc(Cl)cc1 (stereo not drawn)	–	25 µM (active)
C=CC(Cl)CCl (stereo not drawn)	inactive	–
O=S1(=O)OC(c2cc(Br)c(O)c(Br)c2)(c2cc(Br)c(O)c(Br)c2)c2ccccc21	inactive	–
CC(=Cc1ccccc1)[N+](=O)[O-]	–	6.33 µM (active)
O=C(NC(=O)c1c(F)cccc1F)Nc1cc(Cl)c(OC(F)(F)C(F)C(F)(F)F)cc1Cl (stereo not drawn)	–	6.32 µM (active)
COCCl	inactive	–
O=C(CCl)Nc1ccccc1	–	16.6 µM (active)
